Among all 69,000 compounds or so, about 950 (1.4%) showed an effect of 50% or more. What follows is part of a selection rich in strong results, with near analogues and random picks from the rest.
system: Mycobacterium tuberculosis; assay: Cornell M. t heat shock assay; type: functional, organism-based; parameters: dose or concentration left out as unconfirmed; also: in the data most compounds retested in dose-response had high values

SMILES | Percent Effect
Cc1nc(CN2C[C@@H]3COC[C@]3(COCC(=O)N(C)C)C2)cs1.O=C(O)C(F)(F)F | -21.91%
C1CC(CN2C[C@H]3CC[C@@H]2CN(Cc2nnc(C4CC4)o2)C3)C1 | 16.6%
Cc1nc(Nc2nnc(C)s2)cc(C2CCCN2)n1.Cl (stereo not given) | -7.337%
O=C([C@@H]1CCCO1)N1CCOCC2(CCN(Cc3cccnc3)C2)C1 (stereo not given in full) | 51.35%
CC(C)c1nn(C)c(N(C)C)c1CNC1CCOc2c(F)cccc21.Cl (stereo not given) | 0.8128%
CNC(=O)[C@H]1C[C@@H]2CN(Cc3ccc(OC)cc3)C[C@H]1O2.O=C(O)C(F)(F)F | 15.08%
O=C(Nc1cnccn1)[C@@H]1CC[C@@H]2[C@@H](CCN2Cc2nccs2)O1.O=C(O)C(F)(F)F | 0.9525%
CCCc1cc(=O)[nH]c(-c2cccc(CN3CCCCCC3)c2)n1 | -11.64%
CN(C)C(=O)COC[C@]12COC[C@H]1CN(C1CCCC1)C2.O=C(O)C(F)(F)F | 33.3%
O=C(CN1CCCC(c2ccn[nH]2)C1)N1CCCc2ccccc21 (stereo not given) | -24.99%
CC(c1cccc(F)c1)N1CCN(Cc2nccn2C)CC1 (stereo not given) | -12.42%
Cc1cc(C)n(-c2nc(NCCCO)c3c4c(sc3n2)CCCC4)n1 | 101.1%
COCc1nn(C(C)C)c2c1CCN(Cc1nccs1)C2.O=C(O)C(F)(F)F | -16.62%
Cc1ccc(N2CC[C@@H]3[C@@H]2CCN3C(=O)Cc2ccsc2)nn1.O=C(O)C(F)(F)F | 8.036%
CCCN1C[C@H]2CC[C@@H]1CN(Cc1ccc(Cn3cccn3)cc1)C2 | 25.45%
Cc1nc(-c2cc(Cl)cc3c2OC(CN)C3)c[nH]1 (stereo not given) | 52.4%
CCOCC(=O)Nc1cccnc1-n1ccnc1C | 3.015%
O=C(O)C(F)(F)F.O=C1COC2(CCN(c3ncccn3)CC2)CN1 | -4.23%
CNc1nc(C2CCCN2)nc2c1CCN(S(=O)(=O)C1CCCCC1)C2.Cl (stereo not given) | 12.62%
CCc1n[nH]c(C(=O)NCCn2nccc2C)c1C | 66.56%
Cc1cc(C(=O)NC2=NCCS2)c(C)n1-c1ccccn1 | 4.567%
c1ccc(Oc2ncccc2CNCc2ccccn2)cc1 | 69.15%
CN(C)C(=O)COCC1CN(Cc2ccco2)Cc2ncn(C)c21.O=C(O)C(F)(F)F.O=C(O)C(F)(F)F (stereo not given) | 31.48%
N#Cc1ccc(C(=O)N2CC[C@H]3[C@H]2CCN3CC2CCOCC2)cc1.O=C(O)C(F)(F)F | -36.11%
Cc1cc(NC(=O)c2ccc(C)c(F)c2)[nH]n1 | 1.383%

— ChEMBL document CHEMBL3988442, “University of Dundee, Small-Polar-MMV Screening Library” (2021)
